# Measurements published in ChEMBL document CHEMBL2218924, “A broad activity screen in support of a chemogenomic map for kinase signalling research and drug discovery” (Biochem J, 2013).
# Tests used:
# [1] = target: T1, Ephrin type-B receptor 1 (Homo sapiens) (UniProt P54762); conditions: at 10 µM
# T1 sequence (whole entry): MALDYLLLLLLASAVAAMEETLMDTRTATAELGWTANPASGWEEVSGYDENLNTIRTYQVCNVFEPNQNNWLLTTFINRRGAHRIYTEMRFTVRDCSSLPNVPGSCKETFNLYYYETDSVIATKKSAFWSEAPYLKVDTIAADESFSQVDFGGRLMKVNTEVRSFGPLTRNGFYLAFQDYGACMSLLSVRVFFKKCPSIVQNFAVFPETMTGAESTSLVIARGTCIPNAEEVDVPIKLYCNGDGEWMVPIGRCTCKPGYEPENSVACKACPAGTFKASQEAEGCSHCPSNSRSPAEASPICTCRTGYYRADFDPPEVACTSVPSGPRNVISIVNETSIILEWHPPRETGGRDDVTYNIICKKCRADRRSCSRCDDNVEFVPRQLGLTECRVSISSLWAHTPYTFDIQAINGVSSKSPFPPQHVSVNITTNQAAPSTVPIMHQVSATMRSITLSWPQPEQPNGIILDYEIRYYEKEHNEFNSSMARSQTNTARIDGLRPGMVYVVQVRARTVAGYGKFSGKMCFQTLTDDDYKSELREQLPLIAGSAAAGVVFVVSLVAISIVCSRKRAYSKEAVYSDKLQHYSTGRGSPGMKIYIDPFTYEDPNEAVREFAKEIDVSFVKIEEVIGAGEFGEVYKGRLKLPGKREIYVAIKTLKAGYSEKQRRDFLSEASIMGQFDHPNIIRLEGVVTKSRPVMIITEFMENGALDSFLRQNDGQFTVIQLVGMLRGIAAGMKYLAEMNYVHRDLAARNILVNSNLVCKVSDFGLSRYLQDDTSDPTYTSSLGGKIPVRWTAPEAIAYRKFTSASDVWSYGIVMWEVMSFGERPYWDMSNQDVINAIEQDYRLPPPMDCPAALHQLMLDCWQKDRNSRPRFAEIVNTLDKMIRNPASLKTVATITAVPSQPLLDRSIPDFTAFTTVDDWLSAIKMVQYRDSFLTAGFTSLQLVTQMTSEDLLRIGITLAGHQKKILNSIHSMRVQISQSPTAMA
# [2] = target: T2, Ephrin type-B receptor 2 (Homo sapiens) (UniProt P29323); conditions: at 1 µM
# T2 sequence (whole entry): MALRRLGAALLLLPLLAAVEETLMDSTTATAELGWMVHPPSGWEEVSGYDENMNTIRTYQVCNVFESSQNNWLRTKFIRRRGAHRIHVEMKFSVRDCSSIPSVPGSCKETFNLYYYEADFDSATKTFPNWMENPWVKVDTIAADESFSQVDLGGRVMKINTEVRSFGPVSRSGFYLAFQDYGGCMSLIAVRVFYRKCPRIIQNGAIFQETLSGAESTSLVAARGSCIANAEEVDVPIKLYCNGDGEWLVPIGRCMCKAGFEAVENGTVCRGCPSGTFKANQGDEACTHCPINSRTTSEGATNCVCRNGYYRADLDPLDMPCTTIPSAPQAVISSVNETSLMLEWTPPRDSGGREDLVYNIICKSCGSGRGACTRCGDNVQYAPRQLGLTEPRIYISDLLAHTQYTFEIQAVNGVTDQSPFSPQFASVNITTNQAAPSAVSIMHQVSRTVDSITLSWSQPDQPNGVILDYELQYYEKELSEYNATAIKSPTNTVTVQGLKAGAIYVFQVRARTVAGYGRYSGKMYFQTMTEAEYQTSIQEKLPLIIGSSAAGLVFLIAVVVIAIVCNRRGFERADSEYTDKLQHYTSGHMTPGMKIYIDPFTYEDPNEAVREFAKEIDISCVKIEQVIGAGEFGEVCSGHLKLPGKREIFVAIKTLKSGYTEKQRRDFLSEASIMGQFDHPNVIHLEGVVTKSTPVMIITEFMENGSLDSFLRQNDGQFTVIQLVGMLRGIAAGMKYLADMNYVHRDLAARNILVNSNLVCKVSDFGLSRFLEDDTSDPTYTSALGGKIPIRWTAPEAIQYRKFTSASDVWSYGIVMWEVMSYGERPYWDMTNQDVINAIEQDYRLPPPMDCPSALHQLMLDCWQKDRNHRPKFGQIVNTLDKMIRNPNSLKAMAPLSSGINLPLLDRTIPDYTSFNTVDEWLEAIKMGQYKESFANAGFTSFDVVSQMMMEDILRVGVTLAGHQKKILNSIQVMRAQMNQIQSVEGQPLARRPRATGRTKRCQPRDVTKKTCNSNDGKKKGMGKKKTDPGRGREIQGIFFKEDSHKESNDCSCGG
# [3] = target: T2, Ephrin type-B receptor 2 (Homo sapiens); conditions: at 10 µM
# [4] = target: T3, Ephrin type-B receptor 3 (Homo sapiens) (UniProt P54753); conditions: at 1 µM
# T3 sequence (whole entry): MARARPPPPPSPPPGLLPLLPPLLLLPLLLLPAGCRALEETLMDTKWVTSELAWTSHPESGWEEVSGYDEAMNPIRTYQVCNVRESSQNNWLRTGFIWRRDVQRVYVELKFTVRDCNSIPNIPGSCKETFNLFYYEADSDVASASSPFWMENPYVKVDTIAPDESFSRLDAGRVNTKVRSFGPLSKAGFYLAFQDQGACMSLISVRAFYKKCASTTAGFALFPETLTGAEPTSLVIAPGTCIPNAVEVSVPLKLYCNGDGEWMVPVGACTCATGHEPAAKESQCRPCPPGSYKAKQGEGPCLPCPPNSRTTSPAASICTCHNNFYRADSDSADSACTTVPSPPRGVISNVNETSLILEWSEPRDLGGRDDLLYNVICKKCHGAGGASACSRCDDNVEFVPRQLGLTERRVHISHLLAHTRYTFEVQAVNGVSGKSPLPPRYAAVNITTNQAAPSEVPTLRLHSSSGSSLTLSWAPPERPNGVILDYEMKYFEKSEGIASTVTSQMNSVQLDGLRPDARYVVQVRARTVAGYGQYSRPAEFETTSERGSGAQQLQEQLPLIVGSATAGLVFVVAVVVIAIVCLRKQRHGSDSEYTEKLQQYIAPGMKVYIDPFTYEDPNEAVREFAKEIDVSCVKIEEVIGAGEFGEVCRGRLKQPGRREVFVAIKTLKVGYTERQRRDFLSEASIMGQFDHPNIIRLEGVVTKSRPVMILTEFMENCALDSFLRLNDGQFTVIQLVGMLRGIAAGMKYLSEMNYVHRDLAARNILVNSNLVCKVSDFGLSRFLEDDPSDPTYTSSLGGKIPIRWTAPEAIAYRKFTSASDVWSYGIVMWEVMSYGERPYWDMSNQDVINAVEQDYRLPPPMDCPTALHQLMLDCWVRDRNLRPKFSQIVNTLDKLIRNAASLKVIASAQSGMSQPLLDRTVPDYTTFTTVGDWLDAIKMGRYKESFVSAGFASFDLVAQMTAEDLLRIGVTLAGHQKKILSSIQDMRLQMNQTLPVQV
# [5] = target: T3, Ephrin type-B receptor 3 (Homo sapiens); conditions: at 10 µM
# [6] = target: T4, Ephrin type-B receptor 4 (Homo sapiens) (UniProt P54760); conditions: at 1 µM
# T4 sequence (whole entry): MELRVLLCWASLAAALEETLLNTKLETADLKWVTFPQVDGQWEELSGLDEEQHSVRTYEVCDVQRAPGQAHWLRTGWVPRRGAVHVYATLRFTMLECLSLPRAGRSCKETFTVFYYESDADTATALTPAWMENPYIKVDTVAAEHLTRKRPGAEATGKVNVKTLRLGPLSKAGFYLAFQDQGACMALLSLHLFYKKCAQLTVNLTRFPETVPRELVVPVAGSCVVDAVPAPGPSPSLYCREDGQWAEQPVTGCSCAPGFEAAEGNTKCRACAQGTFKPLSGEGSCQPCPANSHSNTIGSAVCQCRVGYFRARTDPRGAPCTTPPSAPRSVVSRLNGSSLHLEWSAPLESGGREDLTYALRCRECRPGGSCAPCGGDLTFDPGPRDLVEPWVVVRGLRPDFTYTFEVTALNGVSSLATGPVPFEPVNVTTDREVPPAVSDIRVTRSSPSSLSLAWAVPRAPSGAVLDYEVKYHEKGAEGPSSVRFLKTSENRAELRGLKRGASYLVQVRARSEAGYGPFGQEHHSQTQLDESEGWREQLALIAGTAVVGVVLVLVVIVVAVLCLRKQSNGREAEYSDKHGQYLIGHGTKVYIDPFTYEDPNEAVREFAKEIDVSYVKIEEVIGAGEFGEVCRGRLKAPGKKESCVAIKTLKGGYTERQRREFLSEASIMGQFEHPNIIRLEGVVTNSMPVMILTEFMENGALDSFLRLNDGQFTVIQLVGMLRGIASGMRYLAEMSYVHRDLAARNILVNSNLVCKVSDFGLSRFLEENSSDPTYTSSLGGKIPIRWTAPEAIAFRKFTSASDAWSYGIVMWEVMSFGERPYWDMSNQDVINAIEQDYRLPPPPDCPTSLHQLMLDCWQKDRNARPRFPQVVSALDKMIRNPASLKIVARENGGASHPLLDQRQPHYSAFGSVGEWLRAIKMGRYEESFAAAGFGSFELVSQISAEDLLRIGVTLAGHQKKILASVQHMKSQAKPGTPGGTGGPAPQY
# [7] = target: T4, Ephrin type-B receptor 4 (Homo sapiens); conditions: at 10 µM
# [8] = target: Receptor tyrosine-protein kinase erbB-4 (Homo sapiens) (UniProt Q15303); conditions: at 1 µM
# [9] = target: Receptor tyrosine-protein kinase erbB-4 (Homo sapiens) (UniProt Q15303); conditions: at 10 µM
# [10] = target: Focal adhesion kinase 1 (Homo sapiens) (UniProt Q05397); conditions: at 1 µM
# Chain of Focal adhesion kinase 1 (Homo sapiens) (Q05397 2-1052 limits assumed): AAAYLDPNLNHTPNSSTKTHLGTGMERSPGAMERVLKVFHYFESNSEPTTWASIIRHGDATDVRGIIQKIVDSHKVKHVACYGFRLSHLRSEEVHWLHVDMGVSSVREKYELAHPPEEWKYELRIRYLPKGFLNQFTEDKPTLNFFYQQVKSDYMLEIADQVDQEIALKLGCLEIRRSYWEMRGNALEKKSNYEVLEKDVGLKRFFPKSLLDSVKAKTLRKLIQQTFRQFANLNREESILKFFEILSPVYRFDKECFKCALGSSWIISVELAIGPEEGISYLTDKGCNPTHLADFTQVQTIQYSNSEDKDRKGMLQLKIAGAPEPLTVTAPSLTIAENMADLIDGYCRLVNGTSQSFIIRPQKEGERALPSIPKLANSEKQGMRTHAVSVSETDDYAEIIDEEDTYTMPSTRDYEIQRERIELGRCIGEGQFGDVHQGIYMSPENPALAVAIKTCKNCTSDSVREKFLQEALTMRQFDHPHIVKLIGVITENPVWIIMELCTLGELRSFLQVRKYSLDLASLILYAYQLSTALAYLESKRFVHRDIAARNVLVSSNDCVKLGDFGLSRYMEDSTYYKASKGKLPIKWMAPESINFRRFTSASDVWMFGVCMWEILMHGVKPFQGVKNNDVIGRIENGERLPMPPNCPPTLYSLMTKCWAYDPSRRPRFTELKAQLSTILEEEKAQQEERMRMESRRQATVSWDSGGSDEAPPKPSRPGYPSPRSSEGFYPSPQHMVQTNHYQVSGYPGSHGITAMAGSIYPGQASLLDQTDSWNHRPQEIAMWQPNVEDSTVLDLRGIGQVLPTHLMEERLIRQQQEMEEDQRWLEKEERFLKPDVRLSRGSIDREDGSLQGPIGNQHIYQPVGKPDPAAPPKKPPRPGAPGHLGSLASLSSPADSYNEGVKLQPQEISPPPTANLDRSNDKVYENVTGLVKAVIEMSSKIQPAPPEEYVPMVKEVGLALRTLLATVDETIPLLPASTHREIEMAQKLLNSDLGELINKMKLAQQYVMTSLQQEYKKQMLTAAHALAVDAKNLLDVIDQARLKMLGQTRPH
# Chain of Receptor tyrosine-protein kinase erbB-4 (Homo sapiens) (Q15303 whole entry): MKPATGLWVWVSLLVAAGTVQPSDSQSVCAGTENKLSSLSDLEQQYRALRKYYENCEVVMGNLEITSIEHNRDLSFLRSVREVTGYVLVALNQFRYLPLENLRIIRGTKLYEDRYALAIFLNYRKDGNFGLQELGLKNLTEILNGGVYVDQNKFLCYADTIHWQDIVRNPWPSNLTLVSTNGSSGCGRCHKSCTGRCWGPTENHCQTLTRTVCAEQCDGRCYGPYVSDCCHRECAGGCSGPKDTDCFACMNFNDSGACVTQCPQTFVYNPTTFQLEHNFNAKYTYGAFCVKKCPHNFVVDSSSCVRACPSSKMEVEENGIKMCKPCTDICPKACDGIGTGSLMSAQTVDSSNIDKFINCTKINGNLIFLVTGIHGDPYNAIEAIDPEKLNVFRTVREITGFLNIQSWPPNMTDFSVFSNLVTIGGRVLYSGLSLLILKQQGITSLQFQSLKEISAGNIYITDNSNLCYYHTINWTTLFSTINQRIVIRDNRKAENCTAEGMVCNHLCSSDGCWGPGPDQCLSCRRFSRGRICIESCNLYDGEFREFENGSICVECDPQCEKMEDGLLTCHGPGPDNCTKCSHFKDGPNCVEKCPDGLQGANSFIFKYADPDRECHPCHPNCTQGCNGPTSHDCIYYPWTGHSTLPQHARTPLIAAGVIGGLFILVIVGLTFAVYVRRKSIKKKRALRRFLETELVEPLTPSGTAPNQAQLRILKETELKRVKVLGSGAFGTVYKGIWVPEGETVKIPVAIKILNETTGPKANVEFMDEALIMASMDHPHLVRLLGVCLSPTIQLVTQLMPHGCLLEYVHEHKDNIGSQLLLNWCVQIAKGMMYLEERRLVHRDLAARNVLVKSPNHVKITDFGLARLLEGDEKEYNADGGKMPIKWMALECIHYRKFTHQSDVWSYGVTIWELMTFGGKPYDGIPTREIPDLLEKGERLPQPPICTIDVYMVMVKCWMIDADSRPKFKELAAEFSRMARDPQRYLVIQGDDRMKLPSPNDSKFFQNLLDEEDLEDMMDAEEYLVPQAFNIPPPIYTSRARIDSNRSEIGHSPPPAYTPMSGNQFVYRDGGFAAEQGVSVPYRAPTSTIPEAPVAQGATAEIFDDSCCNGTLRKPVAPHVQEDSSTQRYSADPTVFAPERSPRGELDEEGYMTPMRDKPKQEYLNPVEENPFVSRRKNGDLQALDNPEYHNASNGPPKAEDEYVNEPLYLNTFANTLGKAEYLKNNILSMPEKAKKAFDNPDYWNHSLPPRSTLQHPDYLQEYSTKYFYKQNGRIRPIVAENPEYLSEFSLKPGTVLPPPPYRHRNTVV
smiles,measurement,setting,value
C[S+]([O-])c1ccc(-c2nc(-c3ccc(F)cc3)c(-c3ccncc3)[nH]2)cc1 (stereo not given),residual activity,[1],56%
same,residual activity,[2],101%
same,residual activity,[3],61%
same,residual activity,[4],114% (inactive)
same,residual activity,[5],105%
same,residual activity,[6],107%
same,residual activity,[7],41%
same,residual activity,[8],115%
same,residual activity,[9],82%
same,residual activity,[10],125%
